# Bioassay records deposited in PubChem by National Center for Advancing Translational Sciences (NCATS).
# Compounds with a hit are over-represented: about 7.4% of the library has one in this group of screens.
# FLuc modulator = qHTS profiling assay for firefly luciferase inhibitor/activator using purifed enzyme and Km concentrations of substrates (counterscreen for miR-21 project); Luciferin 4-monooxygenase (Photinus pyralis), P08659; purified FLuc, Km substrates, luminescence inhibition; Potency, µM (top dose mostly 57.5 µM), for the others: at the highest dose activity change, negative = inhibition, most hits filed as inhibitors; 6.9% of 360,000 active; AID 588342, 2011;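 note: plate controls were vehicle for no effect and reference inhibitor for full effect; nearly all actives have a fitted effect of over 55% in size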
# Target sequence (P08659 whole entry, looked up): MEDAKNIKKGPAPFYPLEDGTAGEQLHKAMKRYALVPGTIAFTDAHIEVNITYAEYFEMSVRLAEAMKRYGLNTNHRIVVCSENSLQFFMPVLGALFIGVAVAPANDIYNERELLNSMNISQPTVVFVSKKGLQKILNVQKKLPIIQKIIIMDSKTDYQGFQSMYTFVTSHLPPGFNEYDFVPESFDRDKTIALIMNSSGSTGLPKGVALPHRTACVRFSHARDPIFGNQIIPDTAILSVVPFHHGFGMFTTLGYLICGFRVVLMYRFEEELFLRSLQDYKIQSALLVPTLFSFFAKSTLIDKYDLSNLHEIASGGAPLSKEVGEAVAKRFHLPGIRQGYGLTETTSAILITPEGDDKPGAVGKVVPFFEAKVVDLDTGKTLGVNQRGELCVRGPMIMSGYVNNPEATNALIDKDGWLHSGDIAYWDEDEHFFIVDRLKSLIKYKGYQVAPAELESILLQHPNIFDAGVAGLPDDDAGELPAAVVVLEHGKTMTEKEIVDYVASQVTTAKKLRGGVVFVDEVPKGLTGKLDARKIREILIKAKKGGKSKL
#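 Biochemical qHTS of compounds, final roughly 60 µM downward over six points, against 10 nM purified firefly luciferase using Km concentrations of substrates (10 uM D-luciferin, 10 uM ATP) in Tris acetate pH 7.5 buffer; luminescence output.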
# Rab9 prom act = qHTS Assay for Rab9 Promoter Activators; 2.8% of 320,000 active; Huh7 Rab9 promoter-luciferase reporter, luminescence, 24 h; Potency, µM (highest dose often 9.22 µM), without a hit: at the highest dose activation, negative = inhibition, most hits filed as activators; note: % of control where 0% means no effect; nearly all actives have a fitted effect of over 60% in size
#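 Rab9 promoter-driven luciferase in stably transfected Huh7 cells; 1500 cells/well rested 2 h, exposed to compound in DMSO for 24 h at 37 °C, 5% CO2. Luminescence read 10 min after adding luciferase reagent at ambient temperature.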
# NPC1 promoter act = qHTS Assay for NPC1 Promoter Activators; Huh7 NPC1 promoter luciferase reporter, 24 h; 2.4% of 320,000 active; AID 485313, 2010; Potency, µM (titrated, usually from 9.22 µM), for the others: top-dose activation, hits mostly activators; note: % of control where 0% means no effect; nearly all actives have a fitted effect of over 60% in size
#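 Readout is luciferase luminescence, reflecting NPC1 promoter activation in stably transfected Huh7 cells after 24 h compound exposure at 37 °C in reduced-serum medium with 10% FBS.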
# SMN2 splice up = qHTS Assay for Enhancers of SMN2 Splice Variant Expression | HEK293 SMN2-luciferase splicing reporter, luminescence, 30-36 h | Potency, µM (titrated, usually from 46.1 µM), for inactives: at the top dose activity change, positive = activation, actives largely listed as activators | 2.8% of 210,000 active | AID 1458, 2008; note: % of control where 0% means no effect; nearly all actives have a fitted effect of over 55% in size
#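 qHTS luciferase splicing reporter: luminescence rises when SMN2 exon 7 is included in transfected HEK293 cells. Compound exposure lasted 30-36 h at 37C, with 4.5 mM final sodium butyrate as control, followed by a ONE-Glo read.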
# ELG1 genotoxic = qHTS screen for small molecules that induce genotoxicity in human embryonic kidney (HEK293T) cells expressing luciferase-tagged ELG1; HEK293T ELG1-luciferase reporter, luminescence, 16 h; Potency, µM (doses to about 46 µM), for the others: at the highest dose activity change, positive = activation, most hits filed as activators; 1.3% of 330,000 active; note: % of control where 0% means no effect; nearly all actives have a fitted effect of over 60% in size
#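 Cells (2,000/well) expressing the ELG1-luciferase fusion are dosed by pin tool and kept 16 hr at 37 °C, 5% CO2. Signal comes from ONE-Glo luciferase reagent after 30 min at room temperature.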
# KinaseGlo FLuc = Counterscreen for Luciferase (Kinase-Glo TM) Inhibition; Luciferin 4-monooxygenase (Photuris pensylvanica), Q27757; Kinase-Glo luciferase, ATP luminescence, 8 min; Potency, µM (titrated, usually from 38.3 µM), for the others: at the top dose activity change, negative = inhibition, hits mostly inhibitors; 0.28% of 200,000 active; AID 1379, 2008; note: % is set by controls: 0 for no effect and ±100 for the full control effect; nearly all actives have a fitted effect of over 60% in size
#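 Compounds were added to a substrate mix at pH 7.2 (50 mM imidazole, 10 uM ATP, within the enzyme's linear range), followed by Kinase-Glo detection reagent; luminescence was measured after 8 minutes at ambient temperature.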
# Starred values were filed as active, the others as inactive; ? = inconclusive; . = no result given; [ ] = dose if it differs, or a comment. Calls come from the whole dose curve; as a rule, active = well fitted curve in the direction sought with a large enough effect; inconclusive = small, poorly fitted or top-dose-only effect, or another doubt; inactive = no such curve, though single readings can be large; an effect the other way counts as inactive or inconclusive. Potency is the fitted concentration of half-maximal effect.
SMILES,FLuc modulator,Rab9 prom act,NPC1 promoter act,SMN2 splice up,ELG1 genotoxic,KinaseGlo FLuc
COc1cc(CNC(=O)c2ccc3c(c2)N(C)C(=O)C2CCCCN32)cc(OC)c1OC (stereo unspecified),0%,.,.,.,.,.
CCOC(=O)c1ccc(N=C2NC(=O)CS2)cc1,0%,-6%,2%,?,5%,5%
CCCCNC(=O)C1CC(c2cccc([N+](=O)[O-])c2)=NO1 (stereo unspecified),11µM*,2.8µM*,2.8µM*,?,?,-4%
Cc1cccc(-n2ncc3c(NNC(=O)c4ccccc4Cl)ncnc32)c1,-2%,.,.,.,.,.
O=C(O)c1cc(-n2c(/C=C\c3ccc(F)cc3)nc3ccccc3c2=O)ccc1Cl,24µM*,.,.,.,.,.
COc1cccc(OCc2nc3ccccc3n2C)c1,11µM*,.,.,16µM*,.,.
CN(c1cccc(NC(=O)CN2C(=O)c3ccccc3S2(=O)=O)c1)S(C)(=O)=O,27µM*,-1%,13%,23%,1%,1%
COc1ccc(N2CCN(C(=O)c3cc4c(s3)CCCCC4)CC2)cc1,17µM*,-1%,3%,.,0%,.
O=C(O)NCc1ccccc1 (tested in a mixture with another compound),.,.,.,-10%[9.22 µM],.,-3%[7.66 µM]
COc1ccc(N2CCN(C(=O)c3c(C)oc4ncn(CC(C)C)c(=O)c34)CC2)cc1,3%,.,.,.,.,.
COc1cc(/C=C(\C#N)C(=O)NCC2CCCO2)ccc1O (stereo unspecified),-4%,-3%,-2%,11%,5%,-1%
Cc1ncc(/C=C2\C(=O)Nc3ccccc32)[nH]1,?,15%,?,.,8%,.
O=[N+]([O-])c1ccc(N=Cc2sc3ccccc3c2O)cc1,?,?,22%,25µM*,8.2µM*,-5%
Cc1nc2ccc(S(=O)(=O)Nc3cc(-c4nc5cccnc5s4)ccc3C)cc2s1,19µM*,2%,-5%,16µM*,?,0%
Cc1ccc(SCC(=O)O/N=C(\N)c2cccnc2)cc1,-17%,0%,-4%,.,?,.
CCCc1ccc(OCc2ccc(C(=O)N3CCSCC3)o2)cc1,21µM*,2.2µM*,2.2µM*,.,10µM*,.
CCOC(=O)CN(C(=O)CNC(=O)c1cccs1)C(C(=O)NC1CCCC1)c1ccncc1 (stereo unspecified),0%,1%,1%,-8%,-2%,-2%
CCOc1ccc(NC(=O)c2oc3ccccc3c2NC(=O)c2cc(C)cc(C)c2)cc1,4%,.,.,-9%,.,.
COc1cc(CNCc2ccccn2)ccc1OCc1ccc(Cl)cc1Cl,-9%,8%,2%,-15%,-2%,-6%
CC1(C)S[C@@H]2[C@H](NC(=O)COc3ccccc3)C(=O)N2[C@H]1C(=O)O (tested in a mixture with another compound),.,.,.,-10%[20.6 µM],.,0%[17.1 µM]
COc1cccc(C=Nc2ccccc2C(=O)Nc2nccs2)c1OC,6%,17%,14%,-6%,?,5%
COc1ccc(-c2nn(-c3ccccc3)cc2/C=N/n2cnnc2)cc1OC,19µM*,-6%,-3%,?,7%,1%
O=C(Nc1ncc(Cc2ccccc2Cl)s1)C1CCCO1 (stereo unspecified),9.5µM*,1.4µM*,3.5µM*,13µM*,?,1%
CCCCc1ccc(NC(=O)N[C@@H](CC(C)C)C(=O)O)cc1,-2%,-1%,-4%,.,0%,.
Cc1ccc(S(=O)(=O)NCCc2sc3nc(-c4ccccc4)nn3c2C)cc1C,1%,.,.,.,.,.
SMILES,FLuc modulator,Rab9 prom act,NPC1 promoter act,SMN2 splice up,ELG1 genotoxic,KinaseGlo FLuc
Cc1cc(N(C)/N=C/c2ccccc2)nc(-c2ccccc2O)n1,-15%,-1%,-1%,.,-8%,-1%
COc1ccc(-c2cn3cccc(C)c3n2)cc1Br,2.4µM*,2.8µM*,3.5µM*,11µM*,?,-8%
O=C(Nc1nnc(C2CCCCC2)s1)c1ccco1,?,2µM*,4µM*,?,?,-3%
COc1ccc(-c2cn3c(n2)sc2cc(C(=O)NCCC4=CCCCC4)ccc23)cc1,-3%,.,.,.,.,.
CC1(C)Cc2c(sc(NC(=O)c3ccc4ncsc4c3)c2C(N)=O)C(C)(C)N1,?,?,?,?,16µM*,-1%
COc1nc(C)ccc1-c1noc(-c2ccncc2)n1,13µM*,?,?,14µM*,?,-2%
CC(=O)Nc1ccc2oc(-c3ccccc3Br)nc2c1,2.4µM*,0.45µM*,0.89µM*,11µM*,1.8µM*,-10%
CC(=O)Nc1nc2ccc(NC(=O)c3ccco3)cc2s1,?,?,21%,28%,?,-6%
Cc1cc(N/N=C\c2ccccc2)nc(-c2ccccc2O)n1,6µM*,22%,22%,?,-1%,-3%
Cc1c(CCNC(=O)Cc2ccc(F)cc2)sc2nc(-c3ccc(F)cc3)nn12,-8%,.,.,.,.,.
O=C(Nc1sc2c(c1C(=O)O)CCC2)c1cccs1,17µM*,28%,17%,?,8%,-23%
COC(=O)CNc1c(-c2ccccn2)nc2ccc(Br)cn12,3.4µM*,0.89µM*,1.6µM*,5µM*,1.3µM*,-27%
Cn1c(=O)c2[nH]c(CCCCC(=O)O)nc2n(C)c1=O,.,.,.,2%[9.22 µM],.,-2%[7.66 µM]
Cc1cccc2cc3c(N)c(C(=O)N4CCOCC4)sc3nc12,3.8µM*,0.56µM*,?,11µM*,?,-10%
FC(F)(F)c1cccc(-c2nc(-c3ccncc3)no2)c1,15µM*,?,?,.,18%,.
CC(C)(C)c1nc2scc(-c3cccs3)c2c(=O)o1,13µM*,15%,0%,.,0%,-1%
O=C(NN1CCCCC1)c1cccc(COc2ccc(Cl)cc2)c1,4.8µM*,3.5µM*,?,14µM*,?,1%
CC(=O)Nc1nnc(SCc2ccccc2F)s1,-18%,?,27%,?,?,-3%
Cc1ccc(C2/C(=C(/O)c3cnn(-c4ccccc4)c3C)C(=O)C(=O)N2CCN2CCOCC2)o1 (stereo unspecified),21µM*,2.8µM*,3.5µM*,-52%,5.8µM*,2%
Cc1cc(-c2ccccc2)nc(N(C)N)c1S(C)(=O)=O,-3%,-4%,-4%,-9%,6%,-2%
CCN(CC(=O)Nc1ccc2c(c1)OCCO2)C(=O)COc1cc(C)ccc1Cl,-17%,-4%,1%,.,0%,.
CS(=O)(=O)N1CCC2(CC1)CN(C(c1ccccc1)c1ccccc1)C2,.,.,.,2%,.,0%
CCCCNC(=O)C1CCN(Cc2ccc(OCc3ccccc3)cc2)CC1,19µM*,?,?,?,?,1%
O=C(O)c1ccc(COc2ccc(/C=N/NC(=O)c3cccs3)cc2)cc1,-10%,-8%,2%,-16%,3%,0%
